Compound activity deposited in PubChem BioAssay by Broad Institute.
An excerpt weighted towards active compounds, which were near 4% of everything screened.
DENV2 CPE – inhibitors of DENV2 cytopathic effect, primary screen, cell-based, plate reader, single concentration; 350,000 compounds, 1.7% hits; DENV2-infected cells, cytopathic effect rescue; CPE inhibition, % at 9.99 µM; in the data active = CPE inhibition above about 20%, passing the limit was not always enough; inconclusive = no clear call, values can overlap the other calls; tested in BHK-21 cells;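 also: 0% = median of neutral control wells and 100% = median of positive control wells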
ERAP1 inh – human ERAP1 aminopeptidase inhibitors, primary screen, biochemical, single point, plate reader | Endoplasmic reticulum aminopeptidase 1 (Homo sapiens), Q9NZ08 | recombinant ERAP1, Leu-AMC fluorescence, 60 min | inhibition, % at 10.7 µM | 340,000 compounds, 0.15% hits | AID 652197, 2013;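 active = mean replicate inhibition of at least 30%, or all replicates individually reaching that 30% level; inactive = mean below 30% and not every replicate reaching it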;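 also: 0% = neutral control wells and 100% = L-leucinethiol positive control wells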
AF4-AF9 inh – inhibitors of AF4 peptide binding to AF9, primary screen, biochemical, AlphaScreen, biotin-AF4 peptide, FLAG-AF9, single point; Protein AF-9 (Homo sapiens), P42568; inhibition, % at 10 µM; 350,000 compounds, 0.47% hits; AID 651704, 2012;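 active = every replicate reaching a set inhibition limit, whatever the replicate mean, cut at about 25% in these data; inconclusive = mean inhibition reaches that limit but some replicates miss it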;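 also: 0% = plate neutral control median and 100% = total signal loss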
FGF22 binding – binders of human FGF22 protein, primary screen, FGF22 synaptogenesis inhibitor project, biophysical, thermal shift, single point; 340,000 compounds, 1.5% hits; recombinant FGF22 thermal shift, SYPRO orange fluorescence; percent of sucrose octasulfate shift, DMSO zero; activity (Tm shift, normalised), % at 9.99 µM; AID 651658, 2012; Fibroblast growth factor 22 (Homo sapiens), Q9HCT0;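 active = mean Tm shift, scaled 0 neutral to 100 positive control, at about 1.3% or above, every replicate too, limit read from the data; inconclusive = no clear call, values can overlap the other calls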
Target sequence (Q9HCT0 whole entry, looked up): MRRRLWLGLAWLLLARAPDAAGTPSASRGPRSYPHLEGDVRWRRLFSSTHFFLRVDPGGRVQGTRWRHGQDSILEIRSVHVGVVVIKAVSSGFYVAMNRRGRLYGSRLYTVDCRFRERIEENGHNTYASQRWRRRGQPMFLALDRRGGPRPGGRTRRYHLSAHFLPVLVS
RAD52 anneal inh – RAD52 DNA annealing inhibitors, primary screen, biochemical, FRET, single point, set 2. DNA repair protein RAD52 homolog (Homo sapiens), P43351. recombinant RAD52 DNA annealing, FRET fluorescence. inhibition, % at 18.7 µM. 360,000 compounds, 0.46% hits. AID 651710, 2012;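 active = every replicate showing at least 50% inhibition; inconclusive = mean inhibition at least 50% but not in every replicate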
The depositor's hits bear a star; ? = inconclusive; / = not tested or not shown; ! = a repeat was not active.

SMILES | DENV2 CPE | ERAP1 inh | AF4-AF9 inh | FGF22 binding | RAD52 anneal inh
C[C@H]1CN([C@@H](C)CO)C(=O)c2cccc(NC(=O)C3CCOCC3)c2O[C@@H]1CN(C)CC1CC1 | -6 | 0 | -2 | 0 | 3
O=C1[C@H](Oc2ccccc2)[C@@H](c2ccncc2)N1c1ccncc1 | -6 | 1 | 0 | 0 | -2
O=C(/C=C/c1ccc(Br)cc1)c1ccc(NC2=NCCCS2)cc1 | 2 | -5 | -2 | 0 | 51*
CC(=O)N1[C@@H]2Cn3c(ccc(-c4ccccc4)c3=O)[C@H]1[C@@H](C(=O)NCCCN1CCOCC1)[C@@H]2CO | ? | 2 | 1 | 0 | 3
COc1ccccc1NC(=O)Nc1ccc(Cc2ccncc2)cc1 | -3 | 0 | -1 | 43* | 4
C[C@@H]1CCCCO[C@H](CN(C)C(=O)c2ccccc2)[C@@H](C)CN([C@@H](C)CO)C(=O)c2cc(NC(=O)Nc3ccc(F)cc3)ccc2O1 | 14 | -7 | -9 | 1 | -2
Cc1cccc(C)c1Nc1ncnc(N)c1[N+](=O)[O-] | 3 | 9 | 5 | 0 | 2
CC(C)(O)C#Cc1ccc([C@@H]2[C@@H](CO)N3CCCCN(C(=O)c4ccc(F)cc4)C[C@@H]23)cc1 | 83* | 4 | -12 | 0 | 20
O=C(Nc1ccccc1F)N[C@@H]1CC[C@H](CCNC(=O)C2CCCC2)O[C@@H]1CO | -6 | 1 | -1 | 0 | -4
O=C(NC[C@H]1N[C@H](CO)[C@H]1c1ccccc1)c1ccccc1F | 23* | -1 | -3 | -1 | -48
COc1ccc2c(=O)cc(C(=O)O)oc2c1 | / | -2 | 0 | 0 | -10
CN1c2ccc(C3=CCCCC3)cc2[C@@H]2[C@@H](CCN2C(=O)C2CC2)[C@@H]1CO | 6 | -5 | ? | / | 16
Cn1cnc(S(=O)(=O)N2C[C@@H](O)COC[C@H]3O[C@@H](CC(=O)NCc4cc(F)cc(F)c4)CC[C@@H]32)c1 | ? | -1 | -3 | 0 | 7
CC(=O)c1ccc(NC(=O)c2cc(C)nc3ccccc23)cc1 | 1 | -2 | -1 | 0 | -15
COc1ccc(N=Cc2c(C)[nH][nH]c2=O)cc1 | 6 | 4 | -6 | 43* | -3
O=[N+]([O-])c1ccc(/C=N/N2CCCCC2)cc1 | 33* | 2 | -7 | 0 | -12
COc1ccc(N(C(=O)c2snc(C(N)=O)c2N)C(C(=O)NC2CCCC2)c2ccc3ncccc3c2)cc1 (stereo not drawn) | 1 | 1 | -2 | 0 | -12
O=C(c1ccc2c(c1)OCO2)N1CC2(C1)[C@@H](c1ccccc1)[C@H](CO)N2C(=O)C1CCC1 | -6 | -1 | -3 | / | -11
O=C(OCC(=O)c1c[nH]c2ccccc12)c1cc(Br)ccc1O | 10 | 2 | 0 | 43* | -16
CCNS(=O)(=O)c1ccc(NC(=S)NCC2CCCO2)cc1 (stereo not drawn) | 1 | -5 | -2 | 43* | -11
C[C@@H]1CN([C@@H](C)CO)C(=O)Cc2cc(NC(=O)CCCN(C)C)ccc2O[C@@H]1CN(C)Cc1ccc(Oc2ccccc2)cc1 | -14 | -2 | 28* | 0 | 39
C[C@@H]1CN([C@@H](C)CO)C(=O)Cc2cc(NS(=O)(=O)c3cn(C)cn3)ccc2O[C@@H]1CN(C)C(=O)Nc1ccc2c(c1)OCO2 | 28* | -1 | -31 | 0 | 8
CC(C)CC1C(=O)N(Cc2cn(Cc3ccco3)nn2)CCS(=O)(=O)N1Cc1ccc(-c2ccc(Cl)cc2)cc1 (stereo not drawn) | 23* | -3 | -3 | 0 | -7
COC(=O)C1=C(C)N(C)C(=NCc2ccc(OC)cc2)NC1c1ccc(C(F)(F)F)cc1 (stereo not drawn) | -2 | 2 | 1 | 0 | -13
Cc1c(C(=O)OCC(=O)N2CC(C)CC(C)C2)oc2ccccc12 (stereo not drawn) | -4 | 0 | -12 | 46* | 6
